Laboratory results as given in article PMC4336329 (PLoS ONE, 2015).
In all, about 310,000 compounds went through this assay and about 14,000 (4.5%) showed an effect of 50% or more. The effect is printed as a negative number. Shown is part of a subset that was picked to be rich in strong results.
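Note: peak tail current of the secondary pulse compared with the same well before compound.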

What follows are compounds tested against human ether-à-go-go-related gene (hERG) potassium channel (human, UniProt Q12809) (assay: primary screen, population patch clamp on CHO cells stably expressing hERG; higher = less effect of the substance).
human ether-à-go-go-related gene (hERG) potassium channel, sequence (Q12809 whole entry, looked up): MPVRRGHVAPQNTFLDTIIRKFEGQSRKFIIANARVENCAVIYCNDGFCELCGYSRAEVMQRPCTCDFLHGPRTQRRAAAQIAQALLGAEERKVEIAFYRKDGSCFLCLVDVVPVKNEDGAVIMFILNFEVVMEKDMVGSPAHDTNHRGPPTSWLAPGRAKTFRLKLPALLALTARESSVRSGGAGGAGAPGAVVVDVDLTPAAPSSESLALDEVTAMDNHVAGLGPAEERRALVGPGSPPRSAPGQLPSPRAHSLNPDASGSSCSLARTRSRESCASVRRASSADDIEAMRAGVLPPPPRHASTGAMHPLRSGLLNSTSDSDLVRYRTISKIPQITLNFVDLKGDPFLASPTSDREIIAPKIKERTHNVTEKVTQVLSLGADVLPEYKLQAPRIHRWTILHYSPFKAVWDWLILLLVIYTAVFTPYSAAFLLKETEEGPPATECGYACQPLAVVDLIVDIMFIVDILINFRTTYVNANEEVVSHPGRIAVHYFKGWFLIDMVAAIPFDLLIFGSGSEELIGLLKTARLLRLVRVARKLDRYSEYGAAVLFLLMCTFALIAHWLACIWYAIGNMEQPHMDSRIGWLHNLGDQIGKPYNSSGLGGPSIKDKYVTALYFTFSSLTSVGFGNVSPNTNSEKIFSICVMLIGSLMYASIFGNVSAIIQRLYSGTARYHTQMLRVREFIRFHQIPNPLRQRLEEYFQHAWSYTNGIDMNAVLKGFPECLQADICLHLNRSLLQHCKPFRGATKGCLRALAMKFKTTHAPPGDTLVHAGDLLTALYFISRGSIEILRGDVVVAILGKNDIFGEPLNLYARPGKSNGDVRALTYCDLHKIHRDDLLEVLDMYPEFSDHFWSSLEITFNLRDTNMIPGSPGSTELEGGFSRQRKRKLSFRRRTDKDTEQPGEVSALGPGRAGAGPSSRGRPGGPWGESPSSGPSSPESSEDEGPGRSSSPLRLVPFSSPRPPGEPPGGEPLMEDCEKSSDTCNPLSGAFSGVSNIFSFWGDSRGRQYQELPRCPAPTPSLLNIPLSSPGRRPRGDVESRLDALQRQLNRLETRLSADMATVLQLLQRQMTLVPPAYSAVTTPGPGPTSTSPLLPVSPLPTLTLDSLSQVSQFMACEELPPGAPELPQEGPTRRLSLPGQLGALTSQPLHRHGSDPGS
With `CC(=O)Oc1cccc(C(=O)Nc2ccccc2NC(=O)c2cccc(OC(C)=O)c2)c1` the “hERG current change (%, negative = inhibition) at 10uM” value was 9.7%.
In the case of `COCCCNC(=S)N(Cc1cccnc1)Cc1ccc(OC)c(OC)c1`, the “hERG current change (%, negative = inhibition) at 10uM” value is reported as 12.4%.
For `NC(=O)NCCCC(=O)OCC(=O)c1ccc2ccccc2c1`, the “hERG current change (%, negative = inhibition) at 10uM” value was 13.4%.
With `Cc1ccc(NS(=O)(=O)c2c(C)noc2C)cc1` the “hERG current change (%, negative = inhibition) at 10uM” value was -55.1%.
`CCOc1cc(CN2CCN(Cc3ccc(C)o3)C(CCO)C2)ccc1OC` (stereo not shown) was tested, and the “hERG current change (%, negative = inhibition) at 10uM” value was -3.33%.
In the case of `Cc1cccc(OC(=O)c2sc3ncn(C)c(=O)c3c2C)c1`, the “hERG current change (%, negative = inhibition) at 10uM” value is reported as 3.54%.
For `OC1C2(Cc3ccccc3)CN3CCN(C2)CC1(Cc1ccccc1)C3` (stereo not shown), the “hERG current change (%, negative = inhibition) at 10uM” value was -1.47%.
With `COc1cccc2sc(=NC(=O)CS(=O)(=O)c3ccc(F)cc3)n(C)c12` the “hERG current change (%, negative = inhibition) at 10uM” value was -0.213%.
For `Cc1cc2c(sc3c(C)ccc(C)c32)c(C)n1.Cl`, the “hERG current change (%, negative = inhibition) at 10uM” value was 3.48%.
`COc1ccc(-n2cc3ccc([N+](=O)[O-])cc3n2)cc1` was tested, and the “hERG current change (%, negative = inhibition) at 10uM” value was 7.2%.
For `CC(=O)c1c(NCCc2ccccc2)nc(=S)n(-c2ccccc2)c1C`, the “hERG current change (%, negative = inhibition) at 10uM” value was 7.04%.
`COc1ccc(CNC(=O)CN(Cc2ccco2)C(=O)CNS(=O)(=O)c2ccccc2)cc1` was tested, and the “hERG current change (%, negative = inhibition) at 10uM” value was -38.7%.
With `COc1ncnc2c1ncn2CC1COC(C)(C)O1` (stereo not shown) the “hERG current change (%, negative = inhibition) at 10uM” value was 15.9%.
`Cc1ccc(N2CC(C(=O)N3CCCCC3)CC2=O)cc1C` (stereo not shown) was tested, and the “hERG current change (%, negative = inhibition) at 10uM” value was -21.2%.
With `O=C(NCC(=O)N(CCc1ccccc1)C(C(=O)NC1CCCCC1)c1ccncc1)c1ccco1` (stereo not shown) the “hERG current change (%, negative = inhibition) at 10uM” value was -54.6%.
In the case of `CC12CCC(C(=O)Nc3cccc(Cl)c3Cl)([C@H](Br)C1=O)C2(C)C` (stereo partly shown), the “hERG current change (%, negative = inhibition) at 10uM” value is reported as -39.6%.
With `O=C(COC(=O)c1ccccc1C(=O)N1CCN(c2ccccc2)CC1)Nc1ccc(F)cc1` the “hERG current change (%, negative = inhibition) at 10uM” value was -21.6%.
`CCCc1ccc(OCC(O)CN2CCN(CCO)CC2)cc1.Cl` (stereo not shown) was tested, and the “hERG current change (%, negative = inhibition) at 10uM” value was -13.7%.
`Cc1oc(-c2ccc(Cl)cc2)nc1CN1CCC(C(=O)N2CCN(Cc3ccccc3)CC2)CC1` was tested, and the “hERG current change (%, negative = inhibition) at 10uM” value was -69.1%.
`COc1ccc(C(=O)C2CCCN(C3CSCCSC3)C2)c(OC)c1` (stereo not shown) was tested, and the “hERG current change (%, negative = inhibition) at 10uM” value was -43.6%.
In the case of `CCOC(=O)c1ccc(-n2c(CN3CCC(C(N)=O)CC3)nc3ccc([N+](=O)[O-])cc3c2=O)cc1`, the “hERG current change (%, negative = inhibition) at 10uM” value is reported as -27.3%.
With `Nc1c2c(nc3sc4c(c13)CCCC4)CCCC2` the “hERG current change (%, negative = inhibition) at 10uM” value was -70.4%.
In the case of `CC/C(=N\NC(=O)Nc1ccccc1)c1c(O)n(Cc2ccccc2)c(=O)[nH]c1=O`, the “hERG current change (%, negative = inhibition) at 10uM” value is reported as 3.1%.
With `O=C(COc1ccc(Cl)cc1)Nc1cccc(S(=O)(=O)NC2=NCCCCC2)c1` the “hERG current change (%, negative = inhibition) at 10uM” value was -42.1%.
For `Cc1cccn2c(=O)nc(SCC(=O)N3CCC(Cc4ccccc4)CC3)nc12`, the “hERG current change (%, negative = inhibition) at 10uM” value was -78.9%.
`Cc1ccc(S(=O)(=O)NCC(c2ccccc2)N2CCN(CCC#N)CC2)cc1` (stereo not shown) was tested, and the “hERG current change (%, negative = inhibition) at 10uM” value was -21.5%.
With `CCOc1cc(NC(=S)NCC2CCCO2)c(OCC)cc1NC(=O)C1CC1` (stereo not shown) the “hERG current change (%, negative = inhibition) at 10uM” value was 36.2%.
For `N#C/C(=C\c1ccc(C#N)cc1)C(=O)N1CCCC1`, the “hERG current change (%, negative = inhibition) at 10uM” value was 7.75%.
With `CCc1ccc2[nH]c(C(=O)Nc3ccc4c(c3)OCO4)cc2c1` the “hERG current change (%, negative = inhibition) at 10uM” value was 18.8%.
`CCNC(=O)NC(=O)C(C)OC(=O)Cc1coc2cc3c(cc12)CCC3` (stereo not shown) was tested, and the “hERG current change (%, negative = inhibition) at 10uM” value was 26.6%.
In the case of `NC(=O)NC1NC(=O)NC1=O` (stereo not shown), the “hERG current change (%, negative = inhibition) at 10uM” value is reported as 11.9%.
In the case of `NS(=O)(=O)c1ccc(CNC(=S)NCc2ccc(F)cc2)cc1`, the “hERG current change (%, negative = inhibition) at 10uM” value is reported as 9.61%.
In the case of `Nc1c2c(nc3sc4c(c13)CCCCC4)CCCCC2`, the “hERG current change (%, negative = inhibition) at 10uM” value is reported as -25.9%.
`Cc1cc(Nc2ccccc2)nc2cc(O)ccc12` was tested, and the “hERG current change (%, negative = inhibition) at 10uM” value was -11.5%.
With `COc1cc2ccccc2cc1C(=O)N(CCN(C)C)c1nc2c(F)cc(F)cc2s1.Cl` the “hERG current change (%, negative = inhibition) at 10uM” value was -10.1%.
In the case of `Cc1occc1C(=O)NNC(=O)c1nn(C)c(=O)c2ccccc12`, the “hERG current change (%, negative = inhibition) at 10uM” value is reported as 8.46%.
In the case of `CCOc1ccc(S(=O)(=O)NCCC(=O)OCC(=O)Nc2cc(C)on2)cc1`, the “hERG current change (%, negative = inhibition) at 10uM” value is reported as -44.1%.
For `CC(=O)n1cc([C@H]2C=C(C(=O)N3CCOCC3)O[C@@H](OCc3ccc(CO)cc3)C2)c2ccccc21`, the “hERG current change (%, negative = inhibition) at 10uM” value was -55.2%.
In the case of `CCN(Cc1ccccc1)C(=O)c1ccccc1C`, the “hERG current change (%, negative = inhibition) at 10uM” value is reported as 1.76%.
For `O=C(CCn1c(=O)oc2ccc(Cl)cc21)N1CCN(c2ccccc2)CC1`, the “hERG current change (%, negative = inhibition) at 10uM” value was -33.8%.
In the case of `CCCNC(=O)c1nc2ncc(Br)cn2n1`, the “hERG current change (%, negative = inhibition) at 10uM” value is reported as -31.1%.
With `CC(C)(C)NC(=O)C(c1ccco1)N(C(=O)c1csnn1)c1ccccc1` (stereo not shown) the “hERG current change (%, negative = inhibition) at 10uM” value was -4.55%.
In the case of `Cc1nc(N2CCN(C(=O)c3ccco3)CC2)c(C#N)c2c1CCCC2`, the “hERG current change (%, negative = inhibition) at 10uM” value is reported as 3.21%.
For `Cc1ccc(Cn2nnnc2CN2CCC(n3nnc4cc(C(F)(F)F)ccc43)CC2)cc1`, the “hERG current change (%, negative = inhibition) at 10uM” value was 2.84%.
For `CCOC(=O)c1c(CN(C)C)oc2cc(CN(C)C)c(O)c(CSc3ccccc3)c12.Cl`, the “hERG current change (%, negative = inhibition) at 10uM” value was -19.3%.
With `O=S(=O)(c1ccc2c(c1)CCN2)N1CCCC1` the “hERG current change (%, negative = inhibition) at 10uM” value was -1.58%.
For `O=C(O)c1ccccc1-c1ccccc1C(=O)NCc1ccccc1Cl`, the “hERG current change (%, negative = inhibition) at 10uM” value was -37.6%.
`CC(=O)c1ccc(Nc2cc(C)nc3c(C)cccc23)cc1` was tested, and the “hERG current change (%, negative = inhibition) at 10uM” value was -36.2%.
With `COc1cccc(-c2nc(CS(=O)CC(=O)NCc3ccccc3)c(C)o2)c1` (stereo not shown) the “hERG current change (%, negative = inhibition) at 10uM” value was -6.07%.
For `O=C(NC1CCN(Cc2ccccc2)CC1)C1CCCN(S(=O)(=O)c2cccc3nonc23)C1` (stereo not shown), the “hERG current change (%, negative = inhibition) at 10uM” value was -55.9%.
In the case of `CCN(CC)CCNc1nc(-c2ccco2)c2c(c1C#N)CC(C)(C)OC2`, the “hERG current change (%, negative = inhibition) at 10uM” value is reported as -62.6%.
For `CCOC(=O)c1cccc(N2C(=O)c3ccccc3S2(=O)=O)c1`, the “hERG current change (%, negative = inhibition) at 10uM” value was -59.5%.
